Here are results for 24 molecules from PubChem BioAssay (Tox21).

Assay [1] in a line: qHTS assay to identify aromatase inhibitors - cell viability counter screen (AID 743084).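 Note: cells stimulated with testosterone during compound exposure; nearly all actives have a fitted effect of over 55% in size.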 Note: potency is the fitted concentration of half-maximal effect. Background: Quantitative high-throughput screening tests each substance at several concentrations.
Assay [2] concerns the target Aryl hydrocarbon receptor (Homo sapiens) (UniProt P35869). Put plainly: qHTS assay to identify small molecule that activate the aryl hydrocarbon receptor (AhR) signaling pathway (AID 743085).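 For activation: HG2L7.5c1 human HepG2 liver cells with stably integrated DRE-driven firefly reporter; series mostly up to about 70 µM.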 Note: nearly all actives have a fitted effect of over 15% in size. Note: potency is the fitted concentration of half-maximal effect. An outline of the steps:
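Luminescence (ONE-Glo) from a dioxin-responsive-element luciferase reporter in HG2L7.5c1 HepG2 cells after 24 hr compound exposure at 37C; viability measured by CellTiter-Fluor fluorescence beforehand.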

A short description of assay [3]: qHTS assay to identify small molecule that activate the aryl hydrocarbon receptor (AhR) signaling pathway - cell viability counter screen (AID 743086). Note: nearly all actives have a fitted effect of over 45% in size. Note: potency is the fitted concentration of half-maximal effect. An outline of the steps:
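HepG2-AhR-luc (HG2L7.5c1) cells, 4000/well, treated 24 h at 37 C with compound; viability measured as CellTiter-Fluor fluorescence after 30 min in the same wells as the luciferase read.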

Assay [4] has as its target Peroxisome proliferator-activated receptor gamma (Homo sapiens) (UniProt P37231). Nature of the assay: qHTS assay to identify small molecule agonists of the peroxisome proliferator-activated receptor gamma (PPARg) signaling pathway (AID 743094; active = well fitted activation curve with a large enough effect in the signal ratio in the repeat runs, not every such curve was filed as active; the % refers to the signal ratio). A digest of the protocol: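 Beta-lactamase FRET fluorescence was the read-out after a 1 h room-temperature substrate step, following 17 h compound treatment at 37C of HEK293H cells expressing a UAS-driven bla reporter responsive to PPARg.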

Assay [5] shares this target. Put plainly: qHTS assay to identify small molecule antagonists of the peroxisome proliferator-activated receptor gamma (PPARg) signaling pathway (AID 743191; calls by dose curve; note: nearly all actives have a fitted effect of over 30% in size; note: potency is the fitted concentration of half-maximal effect). An outline of the steps:
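GeneBLAzer PPARg UAS-bla HEK293H cells, 5 h post-plating, exposed to compounds 17 h at 37C. LiveBLAzer B/G FRET substrate added for 1 h at room temperature; beta-lactamase reporter read by fluorescence intensity.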

Assay [6] in a line: qHTS assay to identify small molecule antagonists of the peroxisome proliferator-activated receptor gamma (PPARg) signaling pathway - cell viability counter screen (AID 743194). Note: nearly all actives have a fitted effect of over 55% in size. Note: potency is the fitted concentration of half-maximal effect. A digest of the protocol: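 Cytotoxicity counter screen in PPARg-bla HEK293H cells, same wells as reporter assay. Compounds plus 50 nM rosiglitazone (final) for 17 h at 37 C, then viability read by CellTiter-Glo luminescence.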

A short description of assay [7]: qHTS assay for small molecule agonists of the antioxidant response element (ARE) signaling pathway (AID 743202; active = well fitted activation curve with a large enough effect in the signal ratio in the repeat runs, not every such curve was filed as active; the % refers to the signal ratio; note: potency is the fitted concentration of half-maximal effect). An outline of the steps: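 Agonist mode reporter screen: HepG2 cells with ARE-controlled beta-lactamase are incubated with test compounds for 16 h at 37 C, and beta-lactamase activity is measured as fluorescence of cleaved B/G FRET substrate.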
Assay [8] can be described thus: qHTS assay for small molecule agonists of the antioxidant response element (ARE) signaling pathway - cell viability counter screen (AID 743203; calls by dose curve; note: nearly all actives have a fitted effect of over 55% in size). An outline of the steps:
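HepG2 cells carrying ARE-driven beta-lactamase; 2,000 cells/well; 5 hrs plating; compound pinned from DMSO; 16 hrs 37C/5% CO2; CellTiter-Glo added; 30 min RT; luminescence.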

Assay [9] can be described thus: qHTS assay for small molecule activators of the heat shock response signaling pathway - cell viability counter screen (AID 743209). Note: nearly all actives have a fitted effect of over 50% in size. Note: potency is the fitted concentration of half-maximal effect. A digest of the protocol:
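Luminescence from CellTiter-Glo, added after the beta-lactamase FRET read, gave the viability signal. Cells were HSE-bla HeLa treated with DMSO-dissolved compounds for 5 h at 37 C following overnight plating.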

Assay [10] is described as follows: qHTS assay for small molecule activators of the heat shock response signaling pathway (AID 743210; active = well fitted activation curve with a large enough effect in the signal ratio in the repeat runs, with a control signal flat, not every such curve was filed as active; the % refers to the signal ratio;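 note: HeLa cells with beta-lactamase reporter driven by heat shock elements; series mostly up to about 63 µM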). A digest of the protocol:
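Quantitative high-throughput format using an engineered HeLa line in which heat shock response elements drive beta-lactamase; after 5 h with compound, cells received a B/G FRET substrate and fluorescence was read.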

The structures appear in SMILES notation. Inconclusive results are not listed. The source made the active and inactive calls. Unless noted, calls come from the whole dose curve; as a rule, active = well fitted curve in the direction sought with a large enough effect in the repeat runs; inconclusive = weak or mixed curves; inactive = no such curve, though single readings can be large; an effect the other way counts as inactive or inconclusive.

Chain of Peroxisome proliferator-activated receptor gamma (Homo sapiens) (P37231 whole entry, looked up): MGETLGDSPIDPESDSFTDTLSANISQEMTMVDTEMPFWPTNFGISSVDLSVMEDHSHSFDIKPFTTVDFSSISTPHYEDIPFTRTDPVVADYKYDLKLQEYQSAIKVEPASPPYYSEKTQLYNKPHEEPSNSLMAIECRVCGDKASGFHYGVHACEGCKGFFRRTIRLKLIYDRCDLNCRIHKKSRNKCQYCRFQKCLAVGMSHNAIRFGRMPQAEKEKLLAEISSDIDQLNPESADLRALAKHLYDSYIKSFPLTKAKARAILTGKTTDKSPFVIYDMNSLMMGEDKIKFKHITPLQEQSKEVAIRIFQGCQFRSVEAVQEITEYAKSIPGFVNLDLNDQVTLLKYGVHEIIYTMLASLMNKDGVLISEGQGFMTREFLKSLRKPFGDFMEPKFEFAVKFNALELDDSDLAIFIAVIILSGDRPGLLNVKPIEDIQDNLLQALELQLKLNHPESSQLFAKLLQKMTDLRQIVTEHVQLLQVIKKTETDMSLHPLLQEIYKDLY
Chain of Aryl hydrocarbon receptor (Homo sapiens) (P35869 whole entry, looked up): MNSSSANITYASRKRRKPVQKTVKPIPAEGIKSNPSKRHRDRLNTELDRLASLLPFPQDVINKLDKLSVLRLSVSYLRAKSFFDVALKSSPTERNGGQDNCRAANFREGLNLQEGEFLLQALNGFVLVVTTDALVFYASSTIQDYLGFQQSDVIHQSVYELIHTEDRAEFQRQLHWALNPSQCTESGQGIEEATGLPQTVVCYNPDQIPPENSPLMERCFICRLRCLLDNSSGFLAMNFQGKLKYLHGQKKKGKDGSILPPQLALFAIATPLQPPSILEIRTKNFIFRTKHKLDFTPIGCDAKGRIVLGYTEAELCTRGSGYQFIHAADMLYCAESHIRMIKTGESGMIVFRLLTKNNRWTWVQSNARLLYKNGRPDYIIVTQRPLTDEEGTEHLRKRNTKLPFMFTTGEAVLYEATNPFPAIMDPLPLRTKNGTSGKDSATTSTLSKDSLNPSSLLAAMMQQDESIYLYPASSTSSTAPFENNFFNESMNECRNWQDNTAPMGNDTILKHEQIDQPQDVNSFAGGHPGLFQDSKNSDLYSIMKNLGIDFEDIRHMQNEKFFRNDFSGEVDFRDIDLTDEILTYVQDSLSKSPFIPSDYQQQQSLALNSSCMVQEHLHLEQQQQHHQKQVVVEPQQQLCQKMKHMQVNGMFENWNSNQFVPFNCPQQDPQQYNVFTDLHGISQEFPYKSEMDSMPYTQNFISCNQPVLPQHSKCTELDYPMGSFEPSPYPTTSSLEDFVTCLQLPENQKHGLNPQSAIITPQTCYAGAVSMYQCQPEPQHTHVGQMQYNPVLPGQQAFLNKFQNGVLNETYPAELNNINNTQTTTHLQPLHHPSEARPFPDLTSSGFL

Turning to `O=C(O)CCCCCCC(=O)O`, the Potency result in assay [1], in assay [2], in assay [3], in assay [4], in assay [5] and in assay [6] was “inactive” throughout. The Potency result in [7], in assay [8], in [9] and in assay [10] was “inactive” throughout.

`CCCCCCCC/C=C\CCCCCCCC(=O)NCc1ccc(O)c(OC)c1`: the Potency entry in assay [1], in assay [2], in [3] and in assay [4] was “inactive” in each case.

As to `Cc1c(C(=O)O)cccc1[N+](=O)[O-]`, the Potency entry in [1], in [2], in assay [3], in [4], in assay [5] and in [7] was “inactive” throughout. In addition, the Potency entry in assay [8] and in assay [9] was “inactive” in each case.

`O=Cc1ccc(F)cc1`: the Potency entry in [1], in [2], in [3], in [4], in assay [5] and in assay [6] was “inactive” each time. Moreover, the Potency entry in assay [8], in [9] and in assay [10] was “inactive” throughout.

For the molecule `CCOC(=O)[C@@](C)(N)Cc1ccc(O)c(O)c1`, the Potency entry in assay [1], in assay [2], in assay [3], in [4], in assay [5] and in assay [6] was “inactive” in each case. For the same molecule, the Potency result in assay [8], in [9] and in assay [10] was “inactive” throughout.

Turning to `COC(=O)CC#N`, the Potency result in [1], in assay [2], in assay [3], in [4], in assay [5] and in assay [7] was “inactive” each time. In addition, the Potency entry in assay [8], in [9] and in assay [10] was “inactive” each time.

As for `CCCCCCCCCCCCCCCC`, the Potency result in assay [1], in [2], in [3], in assay [4], in assay [5] and in assay [6] was “inactive” throughout. Further, the Potency result in [8], in assay [9] and in assay [10] was “inactive” each time.

Consider `CN(Cc1cc(Br)cc(Br)c1N)C1CCCCC1`, for which the Potency result in [1], in assay [2], in assay [3], in assay [4], in assay [5] and in [6] was “inactive” throughout. Besides, the Potency result in [8] is “inactive”.

Take `O=C1OC(OC(=O)c2cccnc2Nc2cccc(C(F)(F)F)c2)c2ccccc21` (configuration not stated): the Potency result in [1], in assay [2], in assay [3], in [4], in assay [6] and in assay [8] was “inactive” throughout. For the same molecule, the Potency entry in assay [9] was “inactive”. In assay [5], the Potency was 11.9 µM (active).

For `S=C(SSSSSSC(=S)N1CCCCC1)N1CCCCC1`, the Potency was 0.379 µM (active) in [1], 2.39 µM (active) in assay [3] and 0.0763 µM (active) in assay [9]. Moreover, the Potency entry in assay [2], in [4], in assay [5] and in assay [8] was “inactive” each time.

With `c1cc2c3c(c1)ccc1cccc(c13)C2`, the Potency result in assay [1], in [2] and in assay [3] was “inactive” each time.

For the molecule `CCN(CC)c1ccc(N)cc1`, the Potency was 31.5 µM (active) in assay [1], 25 µM (active) in assay [2], 56 µM (active) in assay [3] and 12.5 µM (active) in assay [7]. Further, the Potency entry in assay [4], in [5] and in [6] was “inactive” each time.

As to `O=Nc1ccc(NO)cc1`, the Potency result in [1], in assay [3], in assay [4], in assay [5], in assay [6] and in assay [8] was “inactive” throughout. Further, the Potency entry in assay [9] and in assay [10] was “inactive” in each case. Also, the Potency in assay [2] is 31.9 µM (active); in assay [7], 6.36 µM (active).

On to `c1ccc(Sc2ccccc2)cc1`, for which the Potency entry in assay [1], in [2], in assay [3], in assay [4], in [5] and in assay [6] was “inactive” in each case. In addition, the Potency entry in assay [7] and in assay [8] was “inactive” each time.

As to `NCCCCCCNCCCCCCN`, the Potency result in assay [1], in [2], in assay [3], in assay [4], in assay [5] and in [6] was “inactive” each time. Besides, the Potency result in assay [8], in assay [9] and in assay [10] was “inactive” in each case.

Turning to `CCCCCCCC/C=C/CCCOC(C)=O`, the Potency entry in assay [1], in assay [2], in assay [3], in [4], in [5] and in [6] was “inactive” in each case. Besides, in assay [8], the Potency entry is “inactive”.

For the molecule `CCN1CCN(c2cc(-c3ccc(F)cc3)c3c(n2)CCCCCC3)CC1`, the Potency result in assay [1], in [2], in assay [3], in assay [4], in assay [5] and in assay [6] was “inactive” each time. Also, the Potency result in assay [8], in assay [9] and in assay [10] was “inactive” each time.

`Clc1ccc(C(c2ccccc2Cl)C(Cl)Cl)cc1` (configuration not stated): the Potency result in assay [1], in [2], in assay [3], in assay [4], in [5] and in assay [8] was “inactive” throughout. For the same molecule, the Potency result in [9] was “inactive”. Moreover, the Potency in assay [6] was 54.9 µM (active).

On to `NC(=O)c1nc(-c2cccc(-c3cc(F)ccc3OCC(F)(F)C(F)(F)F)c2)n[nH]1`, for which, in assay [1], the Potency was 43.3 µM (active). In addition, in assay [2], the Potency entry was “inactive”.

In the case of `Cc1ccc2ccc3cccc4ccc1c2c34`, the Potency result in assay [1], in assay [2], in assay [3], in [4], in assay [5] and in assay [6] was “inactive” in each case. Further, the Potency entry in assay [7], in assay [8], in [9] and in [10] was “inactive” each time.

Turning to `COC(=O)CC(C)CCC=C(C)C` (configuration not stated), the Potency entry in assay [1], in [2], in assay [3], in assay [4], in assay [5] and in assay [8] was “inactive” each time.

For `S=P(N1CC1)(N1CC1)N1CC1`, the Potency entry in assay [1], in assay [2], in assay [3] and in [4] was “inactive” throughout.

With `Nc1ncnc2c1ncn2[C@@H]1O[C@H](COP(=O)(O)O)[C@@H](O)[C@H]1O`, the Potency result in [1], in assay [2], in [3], in assay [4], in assay [5] and in assay [6] was “inactive” each time. In addition, the Potency entry in assay [7], in [8], in assay [9] and in assay [10] was “inactive” each time.

For the molecule `CC(=O)Oc1ccc(C2(c3ccc(OC(C)=O)cc3)C(=O)Nc3ccccc32)cc1`, the Potency entry in [1], in [2], in [3], in assay [4], in assay [5] and in assay [6] was “inactive” in each case. The Potency result in assay [8], in [9] and in assay [10] was “inactive” throughout.
